This is an account of results in PubChem BioAssay (Tox21).

A short description of experiment [1]: qHTS assay to identify small molecule antagonists of the thyroid receptor (TR) signaling pathway - cell viability counter screen (AID 743064). Also: nearly all actives have a fitted effect of over 50% in size. Also: potency is read from the fitted curve at half-maximal effect. An outline of the steps: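 In rat pituitary GH3.TRE-Luc reporter cells co-exposed to compound and 1 nM T3 for 23.5 h, cytotoxicity was assessed with CellTiter-Fluor in the same wells, read by fluorescence.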
A general note: Quantitative high-throughput screening tests each substance at several concentrations.

Experiment [2] is described as follows: qHTS assay to identify small molecule antagonists of the thyroid receptor (TR) signaling pathway (AID 743065). Also: nearly all actives have a fitted effect of over 55% in size. Also: potency is read from the fitted curve at half-maximal effect. An outline of the steps: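 GH3.TRE-Luc rat pituitary cells carrying two TR response elements driving luciferase were plated for 4 h, given compound plus 1 nM T3 (final), and incubated 23.5 h at 37 C. ONE-Glo luminescence measured reporter inhibition; CellTiter-Fluor fluorescence tracked cytotoxicity.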

Experiment [3] relates to thyroid hormone receptor (rat, GH3 cells). Description: qHTS assay to identify small molecule agonists of the thyroid receptor (TR) signaling pathway (AID 743066; calls by dose curve).
For experiment [4], the target named is Estrogen receptor (Homo sapiens) (UniProt P03372). The experiment can be described thus: qHTS assay to identify small molecule antagonists of the estrogen receptor alpha (ER-alpha) signaling pathway (AID 743069; active = well fitted curve in the direction sought with a large enough effect in the signal ratio in the repeat runs, not every such curve was filed as active; the % refers to the signal ratio). The procedure, abridged:
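HEK293 cells stably carrying an ER-alpha-UAS-bla beta-lactamase reporter were pre-cultured overnight in 2% charcoal-stripped FBS medium. Test compounds in DMSO were added together with 17beta-estradiol for 18 hr at 37C. Read-out was fluorescence after 2 hr with LiveBLAzer B/G FRET substrate at room temperature.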

Experiment [5] is described as follows: qHTS assay to identify small molecule antagonists of the estrogen receptor alpha (ER-alpha) signaling pathway - cell viability counter screen (AID 743074; calls by dose curve; also: nearly all actives have a fitted effect of over 45% in size).
The target of experiment [6] is Estrogen receptor (Homo sapiens) (UniProt P03372). The experiment can be described thus: qHTS assay to identify small molecule agonists of the estrogen receptor alpha (ER-alpha) signaling pathway (AID 743075; calls by dose curve).
Experiment [7] has the same target. The experiment can be described thus: qHTS assay to identify small molecule agonists of the estrogen receptor alpha (ER-alpha) signaling pathway using the BG1 cell line (AID 743079). Also: nearly all actives have a fitted effect of over 20% in size.
Experiment [8] can be described thus: qHTS assay to identify small molecule antagonists of the estrogen receptor alpha (ER-alpha) signaling pathway using the BG1 cell line (AID 743080; calls by dose curve;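 also: BG1 cells stimulated with 17beta-estradiol alongside compound; series mostly up to about 70 µM; nearly all actives have a fitted effect of over 25% in size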). An outline of the steps:
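BG1-Luc-4E2 cells (endogenous full-length ER-alpha, 4xERE luciferase) hormone-starved 5 days in charcoal-stripped FBS, plated 4,000/well for 24 h, then compound plus 17beta-estradiol for 21.5 h at 37 C; ONE-Glo luminescence read.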

Experiment [9] addresses Aromatase (Homo sapiens) (UniProt P11511). Description: qHTS assay to identify aromatase inhibitors (AID 743083). Also: series mostly up to about 70 µM; nearly all actives have a fitted effect of over 55% in size.
Experiment [10] is described as follows: qHTS assay to identify aromatase inhibitors - cell viability counter screen (AID 743084).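 Also: cells stimulated with testosterone during compound exposure; nearly all actives have a fitted effect of over 55% in size.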
In experiment [11] the target is Aryl hydrocarbon receptor (Homo sapiens) (UniProt P35869). The experiment can be described thus: qHTS assay to identify small molecule that activate the aryl hydrocarbon receptor (AhR) signaling pathway (AID 743085).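 Also: HG2L7.5c1 human HepG2 liver cells with stably integrated DRE-driven firefly reporter; series mostly up to about 70 µM; nearly all actives have a fitted effect of over 15% in size.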 The procedure, abridged:
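AhR agonist activity is inferred from enhanced light output of a DRE-controlled firefly luciferase reporter in HepG2 cells, measured with ONE-Glo following 24 h treatment at 37C.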

Experiment [12] can be described thus: qHTS assay to identify small molecule that activate the aryl hydrocarbon receptor (AhR) signaling pathway - cell viability counter screen (AID 743086).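 Also: HepG2 liver cells carrying the AhR DRE luciferase reporter; series mostly up to about 70 µM; nearly all actives have a fitted effect of over 45% in size.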 The procedure, abridged:
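HepG2-AhR-luc (HG2L7.5c1) cells, 4000/well, were preincubated 5 h at 37C, exposed to compound in qHTS format for 24 hr at 37C, then given CellTiter-Fluor for 30 min; viability was read as fluorescence in the reporter wells.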

A short description of experiment [13]: qHTS assay for small molecule agonists of the antioxidant response element (ARE) signaling pathway - cell viability counter screen (AID 743203; calls by dose curve; also: nearly all actives have a fitted effect of over 55% in size). An outline of the steps:
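Following 16 hrs of compound treatment at 37C, HepG2 cells with an ARE-controlled beta-lactamase gene were lysed with CellTiter-Glo. Luminescence was read after 30 min at room temperature.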

Experiment [14] is described as follows: qHTS assay for small molecule activators of the heat shock response signaling pathway - cell viability counter screen (AID 743209). Also: nearly all actives have a fitted effect of over 50% in size. An outline of the steps: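 Readout: CellTiter-Glo luminescence, 30 min at room temperature. System: HSE-bla HeLa cells, 1500/well, plated overnight. Treatment: compounds in DMSO, 5 h at 37 C.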
The nature of experiment [15]: qHTS assay for small molecule activators of the heat shock response signaling pathway (AID 743210; active = well fitted activation curve with a large enough effect in the signal ratio in the repeat runs, with a control signal flat, not every such curve was filed as active; the % refers to the signal ratio; also: series mostly up to about 63 µM). An outline of the steps: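 HSE-bla HeLa cells (beta-lactamase reporter under heat shock response elements) were exposed to compounds for 5 h at 37 C, then loaded with LiveBLAzer B/G FRET substrate for 2.5 h at room temperature before fluorescence reading.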
A short description of experiment [16]: qHTS assay to identify small molecule antagonists of the estrogen receptor alpha (ER-alpha) signaling pathway using the BG1 cell line - cell viability counter screen (AID 743081).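 Also: compound given together with 17beta-estradiol as the ER stimulus; series mostly up to about 70 µM; nearly all actives have a fitted effect of over 45% in size.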
Experiment [17] concerns the target Peroxisome proliferator-activated receptor gamma (Homo sapiens) (UniProt P37231). The experiment can be described thus: qHTS assay to identify small molecule agonists of the peroxisome proliferator-activated receptor gamma (PPARg) signaling pathway (AID 743094; active = well fitted activation curve with a large enough effect in the signal ratio in the repeat runs, not every such curve was filed as active; the % refers to the signal ratio). The procedure, abridged: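 Compounds dissolved in DMSO were added to PPARg UAS-bla HEK293H cells for 17 h at 37C, and reporter expression was quantified by fluorescence intensity after 1 h with LiveBLAzer B/G FRET substrate.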

Experiment [18] is described as follows: qHTS assay to identify small molecule antagonists of the peroxisome proliferator-activated receptor gamma (PPARg) signaling pathway - cell viability counter screen (AID 743194). Also: nearly all actives have a fitted effect of over 55% in size. The procedure, abridged:
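PPARg-UAS-bla HEK293H cells were plated, rested 5 h at 37 C, then treated with compounds plus rosiglitazone (50 nM final) for 17 h at 37 C; viability was then read by CellTiter-Glo luminescence after 30 min at room temperature.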

In experiment [19] the target is Peroxisome proliferator-activated receptor gamma (Homo sapiens) (UniProt P37231). The experiment can be described thus: qHTS assay to identify small molecule antagonists of the peroxisome proliferator-activated receptor gamma (PPARg) signaling pathway (AID 743191; calls by dose curve; also: series mostly up to about 63 µM; nearly all actives have a fitted effect of over 30% in size). An outline of the steps:
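GeneBLAzer PPARg UAS-bla HEK293H cells carrying a UAS-driven beta-lactamase reporter were plated at 3000 cells/well, preincubated 5 h at 37C, then given compound for 17 h at 37C; LiveBLAzer B/G FRET substrate was read after 1 h at room temperature.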

Experiment [20] can be described thus: qHTS assay for small molecule agonists of the antioxidant response element (ARE) signaling pathway (AID 743202; active = well fitted activation curve with a large enough effect in the signal ratio in the repeat runs, not every such curve was filed as active; the % refers to the signal ratio). An outline of the steps: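 Read-out: LiveBLAzer B/G FRET substrate fluorescence after 2 h at room temperature, following 16 h compound treatment at 37 C of HepG2 cells carrying an ARE-driven beta-lactamase reporter.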

Inconclusive results are not listed. The source made the active and inactive calls. Unless noted, calls follow the shape of the dose curve; as a rule, active = well fitted curve in the direction sought with a large enough effect in the repeat runs; inconclusive = weak or mixed curves; inactive = no such curve, though single readings can be large; an effect the other way counts as inactive or inconclusive.

Sequence of Estrogen receptor (Homo sapiens) (P03372 whole entry, looked up): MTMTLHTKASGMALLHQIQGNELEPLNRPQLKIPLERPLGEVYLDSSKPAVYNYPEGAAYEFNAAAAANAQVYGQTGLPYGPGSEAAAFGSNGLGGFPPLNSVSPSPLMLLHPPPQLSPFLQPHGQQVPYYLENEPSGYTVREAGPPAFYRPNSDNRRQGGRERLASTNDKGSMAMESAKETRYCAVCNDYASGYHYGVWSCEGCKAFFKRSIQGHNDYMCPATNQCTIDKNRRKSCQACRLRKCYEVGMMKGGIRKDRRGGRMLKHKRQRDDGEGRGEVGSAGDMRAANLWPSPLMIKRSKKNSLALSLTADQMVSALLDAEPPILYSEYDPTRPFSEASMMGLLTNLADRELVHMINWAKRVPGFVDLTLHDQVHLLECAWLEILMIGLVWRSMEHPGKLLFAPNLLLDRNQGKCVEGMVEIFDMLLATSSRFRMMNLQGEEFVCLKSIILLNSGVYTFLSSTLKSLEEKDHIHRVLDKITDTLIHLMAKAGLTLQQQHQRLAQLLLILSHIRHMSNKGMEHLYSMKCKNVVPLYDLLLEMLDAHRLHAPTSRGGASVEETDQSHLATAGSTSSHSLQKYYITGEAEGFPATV
Sequence of Aryl hydrocarbon receptor (Homo sapiens) (P35869 whole entry, looked up): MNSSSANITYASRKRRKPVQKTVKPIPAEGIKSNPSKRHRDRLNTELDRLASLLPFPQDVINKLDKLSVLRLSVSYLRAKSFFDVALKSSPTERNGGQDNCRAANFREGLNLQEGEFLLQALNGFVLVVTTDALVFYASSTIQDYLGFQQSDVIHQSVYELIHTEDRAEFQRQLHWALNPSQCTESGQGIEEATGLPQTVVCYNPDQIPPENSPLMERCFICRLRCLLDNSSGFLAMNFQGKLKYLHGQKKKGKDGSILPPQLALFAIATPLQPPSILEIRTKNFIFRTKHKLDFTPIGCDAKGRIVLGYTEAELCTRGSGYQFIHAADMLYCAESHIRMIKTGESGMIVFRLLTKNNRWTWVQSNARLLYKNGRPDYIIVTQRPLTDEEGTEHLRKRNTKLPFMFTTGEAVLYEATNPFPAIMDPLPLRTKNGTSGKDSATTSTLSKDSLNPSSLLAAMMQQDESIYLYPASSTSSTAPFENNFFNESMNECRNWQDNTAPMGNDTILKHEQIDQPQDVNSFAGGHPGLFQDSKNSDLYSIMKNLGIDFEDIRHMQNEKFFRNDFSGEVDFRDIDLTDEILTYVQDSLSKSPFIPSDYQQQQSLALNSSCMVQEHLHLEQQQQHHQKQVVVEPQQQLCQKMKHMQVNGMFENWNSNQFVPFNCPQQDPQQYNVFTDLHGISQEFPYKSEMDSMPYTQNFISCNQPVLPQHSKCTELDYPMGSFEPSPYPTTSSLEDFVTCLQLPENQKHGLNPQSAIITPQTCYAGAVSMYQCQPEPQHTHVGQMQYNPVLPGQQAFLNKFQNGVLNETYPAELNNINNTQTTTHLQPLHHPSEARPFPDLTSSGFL
Sequence of Peroxisome proliferator-activated receptor gamma (Homo sapiens) (P37231 whole entry, looked up): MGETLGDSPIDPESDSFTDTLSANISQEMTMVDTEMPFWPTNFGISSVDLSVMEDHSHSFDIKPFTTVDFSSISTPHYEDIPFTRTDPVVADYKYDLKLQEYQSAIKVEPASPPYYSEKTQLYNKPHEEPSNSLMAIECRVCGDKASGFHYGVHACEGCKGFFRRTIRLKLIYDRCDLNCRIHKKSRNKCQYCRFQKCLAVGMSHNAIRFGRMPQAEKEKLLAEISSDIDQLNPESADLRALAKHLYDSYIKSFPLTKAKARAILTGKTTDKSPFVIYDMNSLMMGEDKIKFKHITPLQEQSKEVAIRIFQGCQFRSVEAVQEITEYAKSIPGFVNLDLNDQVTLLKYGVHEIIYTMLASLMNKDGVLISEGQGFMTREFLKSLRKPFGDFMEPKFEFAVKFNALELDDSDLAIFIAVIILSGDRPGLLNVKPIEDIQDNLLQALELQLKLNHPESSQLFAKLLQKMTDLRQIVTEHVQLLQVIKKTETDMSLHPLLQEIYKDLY
Sequence of Aromatase (Homo sapiens) (P11511 whole entry, looked up): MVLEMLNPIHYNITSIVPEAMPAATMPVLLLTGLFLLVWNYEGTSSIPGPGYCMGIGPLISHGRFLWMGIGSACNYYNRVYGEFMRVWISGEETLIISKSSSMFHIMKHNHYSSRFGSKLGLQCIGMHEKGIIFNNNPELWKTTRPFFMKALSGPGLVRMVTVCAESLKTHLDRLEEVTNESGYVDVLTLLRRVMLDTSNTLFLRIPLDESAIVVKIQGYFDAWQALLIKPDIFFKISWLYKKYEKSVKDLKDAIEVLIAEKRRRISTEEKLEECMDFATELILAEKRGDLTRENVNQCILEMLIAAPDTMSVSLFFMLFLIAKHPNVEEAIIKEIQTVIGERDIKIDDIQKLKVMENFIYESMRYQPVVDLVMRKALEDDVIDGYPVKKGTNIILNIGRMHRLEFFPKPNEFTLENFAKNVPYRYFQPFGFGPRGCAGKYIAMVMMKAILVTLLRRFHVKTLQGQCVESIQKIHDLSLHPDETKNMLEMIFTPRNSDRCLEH

As for `CN1CCC(=C2c3ccccc3CC(=O)c3sccc32)CC1`, the Potency in experiment [1] is 15 µM (active); in experiment [2], 23.7 µM (active). Moreover, the result in experiment [3], in experiment [4], in experiment [5], in [8], in experiment [14] and in [15] was inactive. Besides, the Potency result in experiment [6], in experiment [7], in [9], in experiment [10], in experiment [11] and in [12] was “inactive” each time. The Potency result in [13] is “inactive”.

Regarding `CC(C)(C)c1nnc(NS(=O)(=O)c2ccccc2)s1`, the Potency entry in [1], in [2], in experiment [6], in experiment [7], in experiment [16] and in [9] was “inactive” in each case. Also, the Potency result in experiment [10], in experiment [11], in [12] and in experiment [13] was “inactive” throughout. For the same molecule, the molecule was called inactive in experiment [3], in experiment [4], in experiment [5], in [17], in experiment [18] and in experiment [14]. Also, the call in [15] was inactive.

`C=C[Si](OC(=C)C)(OC(=C)C)OC(=C)C`: the Potency entry in experiment [1], in experiment [2], in experiment [6], in [16], in [9] and in experiment [10] was “inactive” in each case. The Potency entry in experiment [11], in experiment [12], in experiment [19], in experiment [20] and in experiment [13] was “inactive” each time. In addition, the result in experiment [3], in experiment [4], in [5], in experiment [8], in [18] and in experiment [14] was inactive. For the same molecule, in experiment [15], the molecule was called inactive.

Consider `CN(C)CCCSc1ccccc1NC(=O)/C=C/c1ccccc1`, for which the Potency in experiment [1] was 26.6 µM (active); in experiment [2], 23.7 µM (active). The molecule was called inactive in experiment [3], in experiment [4], in experiment [17], in [18], in experiment [14] and in experiment [15]. The Potency entry in experiment [6], in experiment [7], in [9], in [10], in experiment [12] and in [20] was “inactive” in each case. In addition, the Potency entry in experiment [13] was “inactive”.

For `COC(=O)NN`, the Potency result in experiment [1], in experiment [2], in [6], in experiment [7], in experiment [16] and in experiment [9] was “inactive” each time. For the same molecule, the Potency entry in experiment [10], in experiment [11], in [12], in [19], in [20] and in experiment [13] was “inactive” each time. The outcome in experiment [3], in [4], in experiment [5], in experiment [17], in experiment [14] and in experiment [15] was inactive.

`Nc1nc2c(ncn2COC(CO)CO)c(=O)[nH]1`: the Potency result in [1], in experiment [2], in experiment [6], in [7], in experiment [9] and in experiment [10] was “inactive” in each case. Besides, the Potency result in experiment [11], in [12], in experiment [19], in experiment [20] and in experiment [13] was “inactive” throughout. The molecule was classed as inactive in [3], in experiment [4], in experiment [5], in [17], in [14] and in experiment [15].

As for `CCc1nccnc1CC`, the Potency result in experiment [1], in [2], in experiment [6], in experiment [16], in experiment [9] and in [10] was “inactive” throughout. For the same molecule, the Potency result in experiment [11] and in [12] was “inactive” throughout. For the same molecule, the molecule was classed as inactive in experiment [3], in experiment [4], in experiment [5], in experiment [8], in experiment [18] and in experiment [14]. Also, in experiment [15], the molecule was called inactive.

As to `CC(=O)OCC(CCn1cnc2cnc(N)nc21)COC(C)=O`, the Potency entry in [1], in [2], in [6], in experiment [7], in experiment [16] and in experiment [9] was “inactive” throughout. Moreover, the Potency result in [10], in experiment [11], in [12], in experiment [19], in [20] and in [13] was “inactive” in each case. Also, the call in experiment [3], in experiment [4], in [5], in experiment [17], in experiment [18] and in [14] was inactive.

On to `Cc1nc2c([nH]1)c(=O)n(C)c(=O)n2Cc1ccco1`, for which the Potency result in [1], in experiment [2], in experiment [6], in experiment [7], in [16] and in experiment [9] was “inactive” throughout. The Potency entry in experiment [10], in experiment [12], in experiment [20] and in [13] was “inactive” each time. Besides, the molecule was called inactive in experiment [3], in experiment [4], in experiment [5], in experiment [18], in [14] and in experiment [15].
